# Source: PubChem (National Center for Advancing Translational Sciences (NCATS))
# This is a sample that favours compounds with a hit; in the whole collection about 13% have one here.
# Cycloheximide cs: counter-screen hit for Shiga toxin inhibitors, cycloheximide; max response, %; AID 2314; 12% of 300,000 active; cell reporter, cycloheximide protein synthesis inhibition counterscreen; in the data active = max response mostly above about 13%, no sharp cut-off; inactive = mostly below about 14%; also: read at 38.3 µM for the half of the compounds with a filed dose; 0% is about no effect
# Shiga inhibitor: Shiga toxin inhibition | Vero cells, Shiga toxin protein synthesis inhibition reporter | inhibition, % at 38.7 µM | 9.2% of 290,000 active | AID 2315; in the data active = inhibition mostly above about 28%, no sharp cut-off; inactive = mostly below about 43%; also: 0% is about no effect
# FMDV inh: antivirals against foot and mouth disease virus; FMDV antiviral cell-based qHTS; Potency, µM (highest dose often 57.9 µM), for inactives: top-dose activity change, negative = inhibition, hits mostly inhibitors; 1.2% of 410,000 active; calls by dose curve; tested in HEK293T cells; also: read-out not given here; potency is read from the fitted curve at half-maximal effect; % is scaled to controls: 0 for no effect and ±100 for the full control effect; nearly all actives have a fitted effect of over 45% in size
# Lassa entry inh: Lassa virus entry inhibition. Lassa virus pseudotype entry inhibition, cell reporter. Potency, µM (series often up to 37.9 µM), inactives show at the top dose activity change, negative = inhibition, actives largely listed as inhibitors. 1.2% of 300,000 active; calls by dose curve; tested in HEK293 cells; also: potency is read from the fitted curve at half-maximal effect; % is scaled to controls: 0 for no effect and ±100 for the full control effect; nearly all actives have a fitted effect of over 50% in size
# MARV entry inh: Marburg virus entry inhibition; AID 540276; 1.8% of 300,000 active; Potency, µM (series often up to 37.8 µM), inactives show top-dose activity change, negative = inhibition, hits mostly inhibitors; Marburg virus pseudotyped entry inhibition, cell reporter; calls by dose curve; tested in HEK293 cells; also: potency is read from the fitted curve at half-maximal effect; % is scaled to controls: 0 for no effect and ±100 for the full control effect
# HCV inh: HCV inhibition; Huh7.5.1 HCVcc-Cre infection, luciferase reporter, 44 h; AID 651820; Potency, µM (series often up to 41.8 µM), inactives show top-dose activity change, negative = inhibition, most hits filed as inhibitors; 3.4% of 340,000 active; active = well fitted inhibition curve with a large enough effect; inconclusive = small, poorly fitted or top-dose-only effect, or another doubt; inactive = no such curve, though single readings can be large or run the other way; also: potency is read from the fitted curve at half-maximal effect; % is scaled to controls: 0 for no effect and ±100 for the full control effect
#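 Whole-lifecycle infectious HCVcc-Cre system; cells 1,000/well, compound then virus (~0.5 moi) added 4 h after plating, 44 h culture. Luciferase read 15 sec following 15 min substrate incubation, room temp.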
# An asterisk follows results filed as active; ? = inconclusive; · = not tested or not shown; + = active, no number; ! = a repeat was not active; [ ] = dose if it differs, or a comment.
SMILES,Cycloheximide cs,Shiga inhibitor,FMDV inh,Lassa entry inh,MARV entry inh,HCV inh
COc1ccc(-c2cc(=NCCC(=O)O)c3cc(C)ccc3o2)cc1,36*,148*,63%,-21%,?,10%
O=C(NCc1nnc2n1CCN(C(=O)c1cccc(Cl)c1)CC2)C1CC1,·,·,-2%,·,·,·
CC(=O)c1sc(NC(=O)c2ccc3c(c2)OCO3)nc1C,43*,82*,4%,?,?,-18%
CCOC(=O)Nc1ccc2nc(N3CCCCCC3)sc2c1,34*,126*,69%,·,·,?
COC(=O)c1ccc(COC(=O)c2[nH]c(C)c(C(C)=O)c2C)o1,13,36,13µM*,-27%,?,2.2µM*
CC(=O)N=c1c(C#N)cc2c(=O)n3cccc(C)c3nc2n1Cc1ccco1,-2,-4,-4%,·,·,11µM*
Cc1nc2ccc(NC(=O)N3CCCCC3)cc2s1,28*,41*,57%,29%[14.3 µM],?,-6%
CC1CCc2nc(NC(=O)CCSc3ccccc3)sc2C1 (stereo not given),-2,-6,34%,·,·,5%
Cc1ccc2c(c1)c(CC(NC(=O)c1ccccc1Oc1ccccc1)C(=O)O)cn2C(=O)OCc1ccccc1 (stereo not given),-3,-6,·,·,·,·
CC(C)/C=C1\CC/C(=C\c2ccc(N(C)C)cc2)C1=O,35*,77*,-4%,2%,5%,?
CC(C)c1ccc(NC(=S)Nc2cccc3ccccc23)cc1,55*,98*,?,12%[46.1 µM],4%[46.1 µM],?
COc1ccc(-c2ccc(SCC(=O)N3CC(=O)Nc4ccccc43)nn2)cc1,21*,35*,18%,?,?,8%
COc1cc(CNC(=O)CCCC/C=C/C(C)C)ccc1O,·,·,45µM*!,·,·,1%
CC(C)(C)c1cc(CP(=O)(c2ccccc2)c2ccccc2)cc(C(C)(C)C)c1O,13*,·,?,·,·,16µM*
O=C(C=CC=Cc1ccccc1)c1ccc([N+](=O)[O-])cc1,·,·,-3%,·,·,·
Clc1nc(-c2cccnc2)nc2scc(-c3ccccc3)c12,29*,40*,14%,-1%,-3%,?
CN(CCCC(=O)Nc1ccc(OC(F)F)cc1)S(=O)(=O)c1ccc(F)cc1,4,-6,?,·,-8%[46.1 µM],11µM*
Cn1c(=Nc2ccc(N3CCOCC3)cc2)ccc2ccccc21,1,-7,-8%,2%,-1%,-8%
C[C@]12c3[nH]c4ccc(Cl)cc4c3CCN1C(=O)[C@@H](CC(=O)NCc1cccc(C(F)(F)F)c1)C[C@@H]2C(=O)N1CCOCC1,·,·,-43%,·,·,7.1µM*
COC(=O)CNC(=O)CSc1nc2sc(-c3ccccc3)cc2c(=O)n1-c1ccccc1,·,·,-20%,·,·,-3%
Cc1cc(C)c(NC(=O)CN(C)CC(=O)Nc2cccc(S(=O)(=O)N(C)c3ccccc3)c2)c(C)c1,·,·,?,·,·,10µM*
Cn1cccc1C(=O)N1CCC2(CC1)CN(Cc1cc(C(F)(F)F)cc(C(F)(F)F)c1)C2,·,·,-24%,·,·,·
c1ccc(-c2noc(-c3cccc4ccccc34)n2)cc1,54*,50*,50%,?,-21%,0%
CCOc1ccc(OCCSc2nc(-c3ccccc3)cc(=O)[nH]2)cc1,-1,-15,-13%,-18%,16%[46.1 µM],6%
CCCn1c(=O)c(C(=O)NCc2ccc(OC)c(OC)c2)c(O)c2ccccc21,-6,-22,?,12%,-21%,14µM*
SMILES,Cycloheximide cs,Shiga inhibitor,FMDV inh,Lassa entry inh,MARV entry inh,HCV inh
Cc1ccc(CSc2nc3ccsc3c(=O)n2Cc2ccccn2)cc1,-4,-5,?,1%,?,?
Cc1cc(-c2nnc(SCC(=O)N3C(C)CCCC3C)o2)no1 (stereo not given),-2,23,·,11%,3%,11%
Cc1cc(C(=O)c2ccc(C(C)(C)C)cc2)c(NC(=O)CCl)s1,-2,-3,35µM*,?,?,?
Cc1cc(O)c(NC(=O)c2ccc(Br)o2)cc1C,46*,66*,59%,?,16%,-8%
O=C(NCc1cc2ccccc2[nH]1)c1ccccc1F,38*,·,39%,4%,?,3%
CCOc1ccccc1C(=O)NC(C)CCc1ccccc1 (stereo not given),·,·,-3%,·,·,-12%
c1cncc(-c2nc(N3CCCCCC3)c3ccccc3n2)c1,-3,-11,?,?,?,?
COc1cc(OC)c2c(-c3cccc(/C=C/c4ccc(F)cc4)c3)cc(=O)oc2c1,50*,+,63%,·,·,-8%
Cc1ccc(OCC(=O)NNC(=O)CCc2ccccc2)cc1,-3,-23,10%,5%,-7%,23%
CCC(=O)Oc1c(Sc2ccc(Cl)cc2)c(C)nn1-c1ccccc1,·,·,-20%,16%[46.1 µM],20%[46.1 µM],·
Fc1cccc(/C=N/Nc2nncc3ccccc23)c1,57*,85*,-6%,·,·,4%
CCOC(=O)C1CCN(c2c(Nc3ccc4c(c3)OCCO4)c(=O)c2=O)CC1,60*,88*,24%,-2%,4%,2%
c1csc(-c2ccc3ccccc3n2)c1,33*,90,22%,?,?,3%
CCNC(=O)COc1ccc(-c2ccccc2)cc1,47*,60*,76%,?,?,-4%
Cc1c(C)n(Cc2ccc(Cl)cc2)c2ccc(C(=O)NCCN3CCOCC3)cc12,-3,-8,-16%,·,·,?
Cc1ccc2nc(C)c(C(=O)O)cc2c1,1,20,-11%,0%,14%[46.1 µM],22%
Cc1cccc(C)c1OCC(=O)Nc1ccccc1C(F)(F)F,-2,4,-1%,-10%[46.1 µM],-24%[46.1 µM],3%
Cc1ccc(C23CC4CC(CC(NC(=O)NC(C)(C)CO)(C4)C2)C3)cc1,-3,-15,-20%,-28%,-18%,-15%
COc1ccc(Cl)cc1-c1nc(-c2ccc(Br)o2)no1,1,-4,6%,·,2%,16%
O=C(Nc1ccc2ccccc2c1)c1onc2c1CCCC2,28*,64*,-49%,5.6µM*,-25%,?
CCC1(c2ccccc2)C(=O)N(C(=O)OC(C)(C)C)N1C(=O)OC(C)(C)C (stereo not given),·,·,-12%,·,·,18%
COc1ccc(C2Nc3ccccc3C(=O)N2c2ccccc2)cc1COc1ccccn1 (stereo not given),8,15,·,10%,12%,-9%
Cc1ccc(/C=N/NC(=O)c2ccncc2)cc1,22*,47,27%,2%[46.1 µM],11%[46.1 µM],8%
